# In PubChem BioAssay:
# Unmarked numbers belong to inactive results. Calls of active or inactive are those of the source.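 Rule for the calls, unless noted: active = viability loss from added drug above about 55%, and viability with drug at most 40%, in both replicates (limit read from the data, passing the limit was not always enough); inconclusive = both conditions met in only one replicate; inactive = neither replicate meets both conditions.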
# Test: H69AR cell proliferation blockers – human, duplicate replicates, primary screen (AID 580;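 active = viability at or under a set limit in both replicates, limit being median viability minus 3 SD, cut at about 48% in these data, passing the limit was not always enough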;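 note: 100% = mean luminescence of untreated wells and 0% = no signal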)
# Conditions: H69AR lung tumor cells viability, ATP luminescence, 72 h; at 10 µM; hits give low values
row,SMILES,viability
1,COc1ccccc1NC(=O)CSc1nnc(-c2ccncc2)o1,93.8%
2,CCOc1ccc2oc(-c3ccccc3)c(C(=O)N3CCN(CCO)CC3)c2c1,72.9%
3,O=S(=O)(NCC1CCCO1)c1ccc(S(=O)(=O)N2CCc3ccccc3C2)cc1 (stereo not given),94.8%
4,CCC(C(=O)Nc1ncccn1)(C(F)(F)F)C(F)(F)F,103%
5,O=C(Cc1ccc(Br)cc1)N1CCCCCC1,97.9%
6,Cc1ccc2cc(C(c3nnnn3CC3CCCO3)N3CCc4ccccc4C3)c(=O)[nH]c2c1 (stereo not given),100%
7,S=C(NCC1CCCO1)n1nnc2ccccc21 (stereo not given),74.8%
8,CO/C([O-])=N/c1c[n+](-c2ccc(C)cc2)no1,90.5%
9,CNc1ccc(C(O)(C(F)(F)F)C(F)(F)F)cc1C(O)(C(F)(F)F)C(F)(F)F,80.7%
10,COc1ccccc1-n1c(SCC(=O)Nc2ccc3c(c2)OCO3)nc2c(c1=O)SCC2,87.4%
11,O=c1cc(C(F)F)oc2c1ccc1ccccc12,81.7%
12,CCOc1cc(C2/C(=C(/O)c3ccc(OC(C)C)cc3)C(=O)C(=O)N2CCCOC)ccc1O (stereo not given),99.1%
13,Cc1ccc(S(=O)(=O)Cn2nnnc2CN(Cc2ccco2)Cc2cccs2)cc1,80.6%
14,Cc1c(NC(=O)c2ccc(COc3ccc4ccccc4c3)o2)c(=O)n(-c2ccccc2)n1C,99%
15,COc1ccc(Cc2nc(-c3ccc(Br)cc3)no2)cc1,98.2%
16,CC(CCc1ccccc1)NC(=O)c1ccc(Br)o1 (stereo not given),93.5%
17,O=C1CC(c2ccsc2)c2cc3c(cc2N1)OCCO3 (stereo not given),26.9% (active)
18,CCCN1C(=O)c2cc(C(=O)O)ccc2C1O (stereo not given),103%
19,Cc1ccccc1-c1nc2ccccc2c(=O)n1C1CCS(=O)(=O)C1 (stereo not given),90.3%
20,COC1CCCCC1NS(=O)(=O)c1ccccc1 (stereo not given),97.7%

row,SMILES,viability
1,CCOC(=O)N1CCN(Cc2nc3c(c(=O)[nH]c(=O)n3C)n2Cc2cc(C)ccc2C)CC1,96.1%
2,O=C(NCC1COc2ccccc2O1)c1ccc(NC(=O)c2ccco2)cc1 (stereo not given),99.1%
3,COCCN(C(=O)CNC(=O)c1ccco1)C(C(=O)NC1CCCCC1)c1cccc(OC)c1 (stereo not given),102%
4,Cc1sc2ncnc(SCC(=O)N3CCCC3)c2c1C,93%
5,CCC(C)(C)n1nnnc1C(c1ccc(OC)c(OC)c1)N1CCN(c2ccccc2)CC1 (stereo not given),88.8%
6,OC(CN1CCCCC1)Cn1c(C(F)(F)F)nc2ccccc21 (stereo not given),83.4%
7,O=C(CN(c1ccccc1)S(=O)(=O)c1ccccc1)N1CCN(Cc2ccc3c(c2)OCO3)CC1,96.9%
8,COc1ccc(CC(=O)OCn2nnc3ccccc3c2=O)cc1,98%
9,N#CC(C(=O)Nc1ccc(Cl)c(Cl)c1)=C1Nc2ccccc2N1,13.5% (active)
10,COc1ccc(C)cc1NC(=O)CN1CCN(S(=O)(=O)c2ccc(Cl)cc2)CC1,82.6%
11,CCCCCn1c2nc3ccccc3nc2c2c(=O)n(CC(C)C)cnc21,87.3%
12,CCn1ncc(C2=NOC(C(=O)Nc3ccc4c(c3)OCO4)C2)c1C (stereo not given),94.8%
13,COc1ccc(CCNS(=O)(=O)c2ccc3c(c2)CCN3C(=O)CCC(=O)O)cc1OC,94.1%
14,O=C(CS(=O)(=O)c1cn(Cc2ccc(Cl)cc2)c2ccccc12)N1CCOCC1,97%
15,CCCS(=O)(=O)C(=C1Nc2ccccc2N1)S(=O)(=O)CCC,103%
16,CCn1c(CCC(=O)Nc2nc3c(s2)CCCC3)nc2cc(S(=O)(=O)N(C)C)ccc21,85.4%
17,Cc1nn(-c2ccccc2)c2c1C(O)n1c(nc3ccccc31)S2 (stereo not given),26.2% (active)
18,CCSc1nc2ccccc2n1CCC(=O)O,109%
19,COc1cccc(CN=CC2=C(O)CC(C)(C)CC2=O)c1OC,100%
20,CCOC(=O)NC(=O)CSc1nnnn1-c1ccc(Cl)cc1,106%

# Test: MRP1 drug-resistance reversers in H69AR cells – cell-based, doxorubicin co-treatment, pilot screen (AID 601)
# Conditions: H69AR cells + 2 uM doxorubicin, CellTiter-Glo, 72 h; at 10 µM; hits give high values
row,SMILES,differential viability (reversal) [%]
1,COc1ccccc1NC(=O)CSc1nnc(-c2ccncc2)o1,2.67
2,CCOc1ccc2oc(-c3ccccc3)c(C(=O)N3CCN(CCO)CC3)c2c1,3.36
3,O=S(=O)(NCC1CCCO1)c1ccc(S(=O)(=O)N2CCc3ccccc3C2)cc1 (stereo not given),5.08
4,CCC(C(=O)Nc1ncccn1)(C(F)(F)F)C(F)(F)F,8.62
5,O=C(Cc1ccc(Br)cc1)N1CCCCCC1,8.29
6,Cc1ccc2cc(C(c3nnnn3CC3CCCO3)N3CCc4ccccc4C3)c(=O)[nH]c2c1 (stereo not given),-2.15
7,S=C(NCC1CCCO1)n1nnc2ccccc21 (stereo not given),0.715
8,CO/C([O-])=N/c1c[n+](-c2ccc(C)cc2)no1,-0.875
9,CNc1ccc(C(O)(C(F)(F)F)C(F)(F)F)cc1C(O)(C(F)(F)F)C(F)(F)F,-3.27
10,COc1ccccc1-n1c(SCC(=O)Nc2ccc3c(c2)OCO3)nc2c(c1=O)SCC2,0.71
11,O=c1cc(C(F)F)oc2c1ccc1ccccc12,-9.89
12,CCOc1cc(C2/C(=C(/O)c3ccc(OC(C)C)cc3)C(=O)C(=O)N2CCCOC)ccc1O (stereo not given),1.7
13,Cc1ccc(S(=O)(=O)Cn2nnnc2CN(Cc2ccco2)Cc2cccs2)cc1,4.66
14,Cc1c(NC(=O)c2ccc(COc3ccc4ccccc4c3)o2)c(=O)n(-c2ccccc2)n1C,13.7
15,COc1ccc(Cc2nc(-c3ccc(Br)cc3)no2)cc1,-2.99
16,CC(CCc1ccccc1)NC(=O)c1ccc(Br)o1 (stereo not given),9.45
17,O=C1CC(c2ccsc2)c2cc3c(cc2N1)OCCO3 (stereo not given),-33.3
18,CCCN1C(=O)c2cc(C(=O)O)ccc2C1O (stereo not given),18.7
19,Cc1ccccc1-c1nc2ccccc2c(=O)n1C1CCS(=O)(=O)C1 (stereo not given),-9.98
20,COC1CCCCC1NS(=O)(=O)c1ccccc1 (stereo not given),1.47

row,SMILES,differential viability (reversal) [%]
1,CCOC(=O)N1CCN(Cc2nc3c(c(=O)[nH]c(=O)n3C)n2Cc2cc(C)ccc2C)CC1,7.95
2,O=C(NCC1COc2ccccc2O1)c1ccc(NC(=O)c2ccco2)cc1 (stereo not given),6.69
3,COCCN(C(=O)CNC(=O)c1ccco1)C(C(=O)NC1CCCCC1)c1cccc(OC)c1 (stereo not given),12.6
4,Cc1sc2ncnc(SCC(=O)N3CCCC3)c2c1C,9.69
5,CCC(C)(C)n1nnnc1C(c1ccc(OC)c(OC)c1)N1CCN(c2ccccc2)CC1 (stereo not given),9.98
6,OC(CN1CCCCC1)Cn1c(C(F)(F)F)nc2ccccc21 (stereo not given),-3.04
7,O=C(CN(c1ccccc1)S(=O)(=O)c1ccccc1)N1CCN(Cc2ccc3c(c2)OCO3)CC1,5.03
8,COc1ccc(CC(=O)OCn2nnc3ccccc3c2=O)cc1,-3.25
9,N#CC(C(=O)Nc1ccc(Cl)c(Cl)c1)=C1Nc2ccccc2N1,-10.8
10,COc1ccc(C)cc1NC(=O)CN1CCN(S(=O)(=O)c2ccc(Cl)cc2)CC1,25.3
11,CCCCCn1c2nc3ccccc3nc2c2c(=O)n(CC(C)C)cnc21,-3.98
12,CCn1ncc(C2=NOC(C(=O)Nc3ccc4c(c3)OCO4)C2)c1C (stereo not given),0.945
13,COc1ccc(CCNS(=O)(=O)c2ccc3c(c2)CCN3C(=O)CCC(=O)O)cc1OC,4.3
14,O=C(CS(=O)(=O)c1cn(Cc2ccc(Cl)cc2)c2ccccc12)N1CCOCC1,8.43
15,CCCS(=O)(=O)C(=C1Nc2ccccc2N1)S(=O)(=O)CCC,12.9
16,CCn1c(CCC(=O)Nc2nc3c(s2)CCCC3)nc2cc(S(=O)(=O)N(C)C)ccc21,18.7
17,Cc1nn(-c2ccccc2)c2c1C(O)n1c(nc3ccccc31)S2 (stereo not given),-8.14
18,CCSc1nc2ccccc2n1CCC(=O)O,15.9
19,COc1cccc(CN=CC2=C(O)CC(C)(C)CC2=O)c1OC,-0.91
20,CCOC(=O)NC(=O)CSc1nnnn1-c1ccc(Cl)cc1,20.4
